Screening data from PubChem BioAssay.
C diff growth = C. difficile growth inhibitors, primary screen, HTS. Clostridium difficile clinical isolate growth, OD600, 24 h; active compounds read low. growth activity, negative = inhibition, % at 16 µg/mL (by protocol). 86,000 compounds, 0.25% hits;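 active = mean growth activity at or below -80% and every replicate also at or below -80%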
Pf Dd2 growth = P. falciparum Dd2 growth inhibitors, primary screen, SYBR Green fluorescence, single dose replicates; 72 h; active compounds read low; activity change, % at 10 µM; 94,000 compounds, 2.3% hits; in the data active = activity change below about -80%
Of the large screens only hits and unclear results are named; the others gave an inactive call; ! = a repeat was not active. Sampled rows, rich in hits. Any-hit rate of the full collection: about 2.3%.

C[C@@H]1CN([C@@H](C)CO)S(=O)(=O)c2ccc(-c3cccc(C(=O)N(C)C)c3)cc2O[C@H]1CN(C)Cc1ccc2c(c1)OCO2	Pf Dd2 growth -82
COc1ccc2c3c([nH]c2c1)[C@H](CO)N(Cc1ccc(F)cc1)CC31CCN(C(C)=O)CC1	Pf Dd2 growth -88.9
COc1cccc(S(=O)(=O)N2CCC3(CC2)CN[C@H](CO)c2[nH]c4cc(OC)ccc4c23)c1	Pf Dd2 growth -88
C/C=C/c1ccc([C@H]2[C@@H](C#N)N(C(=O)NC3CCCC3)[C@@H]2CO)cc1	Pf Dd2 growth -84
C[C@H]1CCCCO[C@H](CN(C)C(=O)Nc2ccc(C(F)(F)F)cc2)[C@@H](C)CN([C@@H](C)CO)C(=O)c2cc(NC(=O)Cc3ccccc3)ccc2O1	Pf Dd2 growth -89
CC(C)NC(=O)Nc1ccc2c(c1)C(=O)N([C@@H](C)CO)C[C@H](C)[C@@H](CN(C)Cc1ccc(Cl)c(Cl)c1)OCCCC[C@H](C)O2	none (no result: Pf Dd2 growth)
Cc1noc(C)c1S(=O)(=O)N(C)C[C@H]1OCCCC[C@H](C)Oc2ccc(NC(=O)Nc3cccc4ccccc34)cc2C(=O)N([C@H](C)CO)C[C@H]1C	Pf Dd2 growth -92
Cc1noc(C)c1NC(=O)Nc1ccc2c(c1)C(=O)N([C@H](C)CO)C[C@H](C)[C@@H](CN(C)Cc1ccc(Cl)c(Cl)c1)OCCCC[C@H](C)O2	none
CCCC(=O)N1CCC2(CC1)CN(S(=O)(=O)c1ccc(C)cc1)[C@@H](CO)c1[nH]c3cc(OC)ccc3c12	Pf Dd2 growth -92
C[C@@H]1CN([C@H](C)CO)C(=O)c2cc(NC(=O)Nc3ccc4c(c3)OCO4)ccc2O[C@@H](C)CCCCO[C@@H]1CN(C)Cc1ccc(Cl)c(Cl)c1	Pf Dd2 growth -88
C[C@H](CO)N1C[C@H](C)[C@@H](CN(C)S(C)(=O)=O)Oc2ccc(NC(=O)Nc3ccc(F)cc3)cc2CC1=O	none
Cc1noc(C)c1NC(=O)N(C)C[C@@H]1Oc2ccc(NC(=O)CCN3CCOCC3)cc2CC(=O)N([C@H](C)CO)C[C@H]1C	none
COc1ccc2c3c([nH]c2c1)[C@@H](CO)N(Cc1ccccc1Cl)CC31CCN(C(=O)C2CC2)CC1	Pf Dd2 growth -87
CCN1[C@@H]2c3ccc(-c4cccnc4)c(=O)n3C[C@H]1[C@H](CO)[C@H]2C(=O)NCc1ccccc1	none
COc1ccccc1S(=O)(=O)N[C@H]1CC[C@@H](CCn2cc(C3CC3)nn2)O[C@@H]1CO	none
C[C@@H]1CCCCO[C@@H](CN(C)Cc2ccc(Cl)c(Cl)c2)[C@H](C)CN([C@H](C)CO)C(=O)c2cc(NC(=O)Nc3ccccc3)ccc2O1	Pf Dd2 growth -83
C[C@@H]1CN([C@@H](C)CO)C(=O)Cc2cc(NC(=O)Nc3ccc(F)cc3)ccc2O[C@H]1CN(C)Cc1ccc(C(=O)Nc2ccccc2N)cc1	none
COc1ccc(-c2ccccc2[C@@H]2[C@H](C#N)N(C(=O)C3CCCC3)[C@H]2CO)cc1	none
COc1ccc(S(=O)(=O)Nc2ccc3c(c2)CC(=O)N([C@@H](C)CO)C[C@@H](C)[C@@H](CN(C)S(=O)(=O)c2ccccc2)O3)cc1	none
COc1ccc2c3c([nH]c2c1)[C@@H](CO)NCC31CCN(S(=O)(=O)c2cccs2)CC1	none
CCNC(=O)C[C@@H]1CC[C@H]2[C@@H](COC[C@@H](O)CN2C(=O)Nc2ccc(Cl)c(Cl)c2)O1	none (no result: C diff growth)
COc1ccc(NC(=O)Nc2cccc3c2O[C@H](CN(C)S(=O)(=O)c2ccccc2)[C@H](C)CN([C@@H](C)CO)C3=O)cc1	none
O=C(C[C@@H]1CC[C@@H]2[C@H](COC[C@H](O)CN2C(=O)c2ccccn2)O1)N1CCN(c2ccccc2)CC1	none (no result: C diff growth)
C[C@H](CO)N1C[C@H](C)[C@H](CN(C)C(=O)c2ccccc2F)Oc2cc(C#CCN(C)C)ccc2S1(=O)=O	none
N#C[C@@H]1[C@@H](c2ccc(C#Cc3ccccc3F)cc2)[C@H](CO)N1C(=O)C1CCCC1	none
C[C@@H]1CN([C@H](C)CO)C(=O)c2cccc(NC(=O)C3CC3)c2O[C@H]1CN(C)C(=O)NC1CCCCC1	none
CCCN1C[C@H](C)[C@@H](OC)CN(C)C(=O)c2cc(NC(=O)C3CCOCC3)ccc2OC[C@@H]1C	none (no result: C diff growth)
C[C@@H]1CN([C@@H](C)CO)C(=O)c2cc(C3=CCCC3)cnc2O[C@@H]1CN(C)Cc1ccccn1	none
O=C(C[C@@H]1CC[C@@H]2[C@H](COC[C@@H](O)CN2C(=O)Nc2ccc(Cl)c(Cl)c2)O1)NC1CCC1	C diff growth -98 (no result: Pf Dd2 growth)
COc1ccc2c3c([nH]c2c1)[C@@H](CO)N(Cc1ccccc1Cl)CC31CN(C(=O)C2CC2)C1	none
COc1ccc2c3c([nH]c2c1)[C@@H](CO)N(C(=O)c1ccccc1)CC31CCN(C(=O)c2cccc(F)c2)CC1	none
Cc1ccc(S(=O)(=O)N(C)C[C@@H]2Oc3ccc(NC(=O)CCCCCC(=O)Nc4ccccc4N)cc3CC(=O)N([C@@H](C)CO)C[C@H]2C)cc1	none
COc1cccc(NC(=O)N(C)C[C@H]2Oc3cc(C#Cc4ccncc4)ccc3S(=O)(=O)N([C@@H](C)CO)C[C@H]2C)c1	none
C[C@H](CO)N1C[C@H](C)[C@H](CN(C)C(=O)Nc2ccc(C(F)(F)F)cc2)OCCCC[C@H](C)Oc2ccc(NS(=O)(=O)c3ccc(Cl)cc3)cc2C1=O	none
C/C=C/c1ccc(C2[C@H]3CNC[C@@H]2N3S(=O)(=O)c2ccccc2C)cc1 (stereo partly specified)	none
C[C@@H]1CN([C@@H](C)CO)C(=O)c2c(c3ccccc3n2C)-c2ccccc2CO[C@H]1CN(C)C(=O)Nc1ccc(-c2ccccc2)cc1	Pf Dd2 growth -90.7
COCC(=O)N1CC(=O)N2[C@@H](CO)[C@H](c3ccc(C#Cc4cccc(OC)c4)cc3)[C@@H]2C1	none
C[C@H]1CN([C@@H](C)CO)C(=O)CCCn2cc(nn2)CO[C@H]1CN(C)Cc1cccc(C(=O)O)c1	none (no result: C diff growth)
C[C@@H]1CN([C@@H](C)CO)S(=O)(=O)c2ccc(/C=C/c3ccccc3)cc2O[C@H]1CN(C)C(=O)Nc1ccc(F)cc1	none
C[C@@H]1CCCCO[C@H](CN(C)C(=O)Nc2ccccc2)[C@H](C)CN([C@@H](C)CO)C(=O)c2cc(NC(=O)Cc3ccccc3)ccc2O1	none (no result: C diff growth)
COc1ccc2c3c([nH]c2c1)[C@@H](CO)N(S(=O)(=O)c1ccccc1)CC31CCN(C)CC1	none
COc1ccc2c3c([nH]c2c1)[C@H](CO)N(Cc1ccccn1)CC31CCN(C(=O)CC2CC2)CC1	none
O=C(C[C@@H]1CC[C@@H]2[C@H](COC[C@H](O)CN2C(=O)Cc2ccccc2)O1)NC1Cc2ccccc2C1	none
N#C[C@H]1[C@H](c2ccc(C#Cc3ccccc3F)cc2)[C@@H](CO)N1C(=O)C1CCCC1	Pf Dd2 growth -87
COc1ccc(NC(=O)Nc2ccc3c(c2)[C@@H]2C[C@H](CC(=O)N[C@@H](C)c4ccccc4)O[C@H](CO)[C@@H]2O3)cc1	Pf Dd2 growth -87
